Experimental data reported in PubChem BioAssay (NCATS).
Records with an inconclusive call do not appear. Active and inactive are the calls of the source. Calls follow the shape of the dose curve; as a rule, active = well fitted cell-killing curve with a large enough effect; inconclusive = small, poorly fitted or top-dose-only effect, or effect the other way; inactive = flat fitted curve, though single readings scatter.

Tests used:
Assay in all cases: Primary qHTS to identify gynecologic anti-cancer compounds using libraries of approved drugs and bioactive compounds (AID 1345084); also: nearly all actives have a fitted effect of over 55% in size
C33A = conditions: Gynecologic cancer cell panel viability, ATPlite luminescence, 48 h; series mostly up to 57.5 µM
In short: (§1)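 Cells, 1,000 per well, plated 16 h, then exposed 48 h at 37 C to compounds. Viability by ATPlite luminescence after 15 min at room temperature.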

CAOV3 = conditions: Gynecologic cancer cell panel viability, ATPlite luminescence, 48 h; series mostly up to 57.5 µM
In short: as §1

CASKI = conditions: Gynecologic cancer cell panel viability, ATPlite luminescence, 48 h; series mostly up to 57.5 µM
In short: as §1

Es-2 = conditions: Gynecologic cancer cell panel viability, ATPlite luminescence, 48 h; series mostly up to 57.5 µM
In short: as §1

HeLa = conditions: Gynecologic cancer cell panel viability, ATPlite luminescence, 48 h; series mostly up to 57.5 µM
In short: as §1

Hek293T = conditions: Gynecologic cancer cell panel viability, ATPlite luminescence, 48 h, control line for the selectivity index; series mostly up to 57.5 µM
In short: as §1

JEG-3 = conditions: Gynecologic cancer cell panel viability, ATPlite luminescence, 48 h; series mostly up to 57.5 µM
In short: as §1

OV90 = conditions: Gynecologic cancer cell panel viability, ATPlite luminescence, 48 h; series mostly up to 57.5 µM
In short: as §1

PA-1 = conditions: Gynecologic cancer cell panel viability, ATPlite luminescence, 48 h; series mostly up to 57.5 µM
In short: as §1

SKOV3 = conditions: Gynecologic cancer cell panel viability, ATPlite luminescence, 48 h; series mostly up to 57.5 µM
In short: as §1

Tov-21-G = conditions: Gynecologic cancer cell panel viability, ATPlite luminescence, 48 h; series mostly up to 57.5 µM
In short: as §1

Tov112D = conditions: Gynecologic cancer cell panel viability, ATPlite luminescence, 48 h; series mostly up to 57.5 µM
In short: as §1
% is scaled to controls: 0 for no effect and ±100 for the full control effect.

C=C1C[C@]23C[C@@]1(O)CC[C@H]2[C@@]12C=C[C@H](O)[C@@](C)(C(=O)O1)[C@H]2[C@@H]3C(=O)O
inactive: Potency (C33A) | Potency (CAOV3) | outcome (CASKI) | Potency (Es-2) | Potency (HeLa) | Potency (Hek293T) | Potency (JEG-3) | Potency (OV90) | Potency (PA-1) | Potency (SKOV3) | Potency (Tov-21-G) | Potency (Tov112D)

CC1(C(=O)O)CCCC2(C)C3CC4C5CC3(CCC12)CC45C (stereo unspecified)
inactive: Potency (C33A) | Potency (CAOV3) | outcome (CASKI) | Potency (Es-2) | Potency (HeLa) | Potency (Hek293T) | Potency (JEG-3) | Potency (OV90) | Potency (PA-1) | Potency (SKOV3) | Potency (Tov-21-G) | Potency (Tov112D)

CC(=O)OCC1OC(O[C@H]2CC[C@]34C[C@]35CC(O)[C@]3(C)[C@@H]([C@H](C)CC/C=C(\C)C(=O)O)C(O)C[C@@]3(C)C5CC[C@H]4C2(C)C)C(O)C(O)C1OC1OCC(O)C(O)C1O (stereo partly specified)
inactive: activity change, negative = cytotoxicity (C33A) -4.66% [at 11.6 µM] | activity change, negative = cytotoxicity (CAOV3) -5.98% [at 11.6 µM] | activity change, negative = cytotoxicity (CASKI) -12.9% [at 11.6 µM] | activity change, negative = cytotoxicity (Es-2) -0.425% [at 11.6 µM] | activity change, negative = cytotoxicity (HeLa) 6.1% [at 11.6 µM] | activity change, negative = cytotoxicity (Hek293T) -4.45% [at 11.6 µM] | activity change, negative = cytotoxicity (JEG-3) -9.54% [at 11.6 µM] | activity change, negative = cytotoxicity (OV90) -7.9% [at 11.6 µM] | activity change, negative = cytotoxicity (PA-1) -0.531% [at 11.6 µM] | activity change, negative = cytotoxicity (SKOV3) -12.1% [at 11.6 µM] | activity change, negative = cytotoxicity (Tov-21-G) 4.53% [at 11.6 µM] | activity change, negative = cytotoxicity (Tov112D) 2.89% [at 11.6 µM]

COC(=O)C1=CO[C@@H](O[C@@H]2O[C@H](CO)[C@@H](O)[C@H](O)[C@H]2O)[C@@H]2C(CO)=CC[C@H]12
inactive: Potency (C33A) | Potency (CAOV3) | outcome (CASKI) | Potency (Es-2) | Potency (HeLa) | Potency (Hek293T) | Potency (JEG-3) | Potency (OV90) | Potency (PA-1) | Potency (SKOV3) | Potency (Tov-21-G) | Potency (Tov112D)

CC1(C)OC(=O)C=C[C@@]2(C)C1CC(=O)[C@]1(C)C2CC[C@@]2(C)[C@H](c3ccoc3)OC(=O)[C@H]3O[C@]321 (stereo partly specified)
inactive: Potency (C33A) | Potency (CAOV3) | outcome (CASKI) | Potency (Es-2) | Potency (HeLa) | Potency (Hek293T) | Potency (JEG-3) | Potency (OV90) | Potency (PA-1) | Potency (SKOV3) | Potency (Tov-21-G) | Potency (Tov112D)

CCCC/C=C\CCCCCc1cc(=O)c2ccccc2n1C
inactive: Potency (C33A) | Potency (CAOV3) | outcome (CASKI) | Potency (Es-2) | Potency (HeLa) | Potency (Hek293T) | Potency (JEG-3) | Potency (OV90) | Potency (PA-1) | Potency (SKOV3) | Potency (Tov-21-G) | Potency (Tov112D)

COCc1c(O)c(C(=O)O)c(C)c2c1OC(=O)c1c(C)cc(O)c(CO)c1O2
inactive: Potency (C33A) | Potency (CAOV3) | outcome (CASKI) | Potency (Es-2) | Potency (HeLa) | Potency (Hek293T) | Potency (JEG-3) | Potency (OV90) | Potency (PA-1) | Potency (SKOV3) | Potency (Tov-21-G) | Potency (Tov112D)

CCC(=O)OCC(=O)[C@@]1(OC(=O)CC)[C@@H](C)C[C@H]2[C@@H]3CCC4=CC(=O)C=C[C@]4(C)[C@@]3(F)[C@@H](O)C[C@@]21C
inactive: Potency (C33A) | Potency (CAOV3) | outcome (CASKI) | Potency (Es-2) | Potency (HeLa) | Potency (Hek293T) | Potency (JEG-3) | Potency (OV90) | Potency (PA-1) | Potency (SKOV3) | Potency (Tov-21-G) | Potency (Tov112D)

COc1cc(O[C@@H]2O[C@H](CO[C@H]3OC[C@](O)(CO)[C@H]3O)[C@@H](O)[C@H](O)[C@H]2O)cc(OC)c1O
inactive: Potency (C33A) | Potency (CAOV3) | outcome (CASKI) | Potency (Es-2) | Potency (HeLa) | Potency (Hek293T) | Potency (JEG-3) | Potency (OV90) | Potency (PA-1) | Potency (SKOV3) | Potency (Tov-21-G) | Potency (Tov112D)

C[C@H]1[C@H](C)CC[C@]2(C(=O)OC3OC(CO)C(O)C(O)C3O)CC[C@]3(C(=O)O)C(=CCC4[C@@]5(C)CC[C@H](O[C@@H]6O[C@@H](C)[C@H](OC7OC(CO)C(O)C(O)C7O)[C@@H](O)[C@H]6O)C(C)(C)C5CC[C@]43C)[C@H]12 (stereo partly specified)
inactive: activity change, negative = cytotoxicity (C33A) -28.6% [at 11.6 µM] | activity change, negative = cytotoxicity (CAOV3) 3.53% [at 11.6 µM] | activity change, negative = cytotoxicity (CASKI) 6.49% [at 11.6 µM] | activity change, negative = cytotoxicity (Es-2) 4.54% [at 11.6 µM] | activity change, negative = cytotoxicity (HeLa) -0.904% [at 11.6 µM] | activity change, negative = cytotoxicity (Hek293T) 6.98% [at 11.6 µM] | activity change, negative = cytotoxicity (JEG-3) 7.38% [at 11.6 µM] | activity change, negative = cytotoxicity (OV90) 2.97% [at 11.6 µM] | activity change, negative = cytotoxicity (PA-1) -4.62% [at 11.6 µM] | activity change, negative = cytotoxicity (SKOV3) 0% [at 11.6 µM] | activity change, negative = cytotoxicity (Tov-21-G) 0.351% [at 11.6 µM] | activity change, negative = cytotoxicity (Tov112D) -1.72% [at 11.6 µM]

C[C@@H]1O[C@@H](O[C@H]2[C@H](OC(=O)[C@]34CCC(C)(C)C[C@H]3C3=CCC5[C@@]6(C)C[C@@H](O)[C@@H](O[C@@H]7O[C@H](CO)[C@@H](O)[C@H](O)[C@H]7O)[C@@](C)(CO)C6[C@H](O)C[C@@]5(C)[C@]3(C)CC4)OC[C@H](O)[C@@H]2O)[C@H](O)[C@H](O[C@@H]2OC[C@](O)(CO)[C@H]2O)[C@H]1O[C@@H]1OC[C@@H](O)[C@H](O[C@H]2O[C@H](C)[C@@H](O)[C@H](O)[C@@H]2O)[C@H]1O (stereo partly specified)
inactive: activity change, negative = cytotoxicity (C33A) 7.61% [at 6.55 µM] | activity change, negative = cytotoxicity (CAOV3) 0.345% [at 6.55 µM] | activity change, negative = cytotoxicity (CASKI) 0.644% [at 6.55 µM] | activity change, negative = cytotoxicity (Es-2) -2.14% [at 6.55 µM] | activity change, negative = cytotoxicity (HeLa) 14.1% [at 6.55 µM] | activity change, negative = cytotoxicity (Hek293T) 4.59% [at 6.55 µM] | activity change, negative = cytotoxicity (JEG-3) 14.8% [at 6.55 µM] | activity change, negative = cytotoxicity (OV90) -9.58% [at 6.55 µM] | activity change, negative = cytotoxicity (PA-1) 3.83% [at 6.55 µM] | activity change, negative = cytotoxicity (SKOV3) 3.05% [at 6.55 µM] | activity change, negative = cytotoxicity (Tov-21-G) -0.147% [at 6.55 µM] | activity change, negative = cytotoxicity (Tov112D) 7.72% [at 6.55 µM]

C[C@@H]1O[C@@H](O[C@@H]2[C@@H](O)[C@H](O[C@H]3[C@H](O[C@H]4CC[C@@]5(C)C(CC[C@]6(C)C5CC=C5[C@@H]7CC(C)(C)CC[C@]7(C(=O)O[C@@H]7O[C@H](CO)[C@@H](O)[C@H](O)[C@H]7O)CC[C@]56C)C4(C)C)O[C@H](C(=O)O)[C@@H](O)[C@@H]3O)OC[C@H]2O)[C@H](O)[C@H](O)[C@H]1O (stereo partly specified)
inactive: activity change, negative = cytotoxicity (C33A) -13.9% [at 11.6 µM] | activity change, negative = cytotoxicity (CAOV3) -6.12% [at 11.6 µM] | activity change, negative = cytotoxicity (CASKI) -1.32% [at 11.6 µM] | activity change, negative = cytotoxicity (Es-2) -9.99% [at 11.6 µM] | activity change, negative = cytotoxicity (HeLa) -3.66% [at 11.6 µM] | activity change, negative = cytotoxicity (Hek293T) -0.983% [at 11.6 µM] | activity change, negative = cytotoxicity (JEG-3) -0.837% [at 11.6 µM] | activity change, negative = cytotoxicity (OV90) 0.961% [at 11.6 µM] | activity change, negative = cytotoxicity (PA-1) 4.95% [at 11.6 µM] | activity change, negative = cytotoxicity (SKOV3) 20.4% [at 11.6 µM] | activity change, negative = cytotoxicity (Tov-21-G) 1.4% [at 11.6 µM] | activity change, negative = cytotoxicity (Tov112D) 6.86% [at 11.6 µM]

COc1cc(/C=C/c2ccccc2)c(C(=O)O)c(O)c1CC=C(C)C
inactive: Potency (C33A) | Potency (CAOV3) | outcome (CASKI) | Potency (Es-2) | Potency (HeLa) | Potency (Hek293T) | Potency (JEG-3) | Potency (OV90) | Potency (PA-1) | Potency (SKOV3) | Potency (Tov-21-G) | Potency (Tov112D)
